Data taken from the supplement of paper PMC9794691.

Test system: PC9
Test: area under confluence curve of osimertinib + compound combination regimen (DTP regrowth); compare to osimertinib-only DTP control AUC of the same experiment (AUC (confluence x time, arbitrary))
Procedure: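 compare to osimertinib-only DTP control AUC of the same experiment; Long-term drug-tolerant persister (DTP) screen in EGFR-mutant NSCLC cell lines in 48-well plates. The test compound was given at one fixed dose with osimertinib, either upfront (from day 0 to the DTP stage at 10-21 days, then drug-free medium) or sequentially (osimertinib alone to the DTP stage, then the test compound). IncuCyte confluence was tracked until osimertinib-only controls regrew, and AUC was computed in Prism. AUC scale depends on experiment duration, so each row carries the same-experiment osimertinib-only DTP and DMSO control AUCs; combination activity = control minus combo AUC. Osimertinib dose not stated.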

[1] = test compound dose 100 nM, dosing schedule: sequential, osimertinib-only DTP control AUC in same experiment: 12891, DMSO control AUC in same experiment: 44384
[2] = test compound dose 100 nM, dosing schedule: upfront, osimertinib-only DTP control AUC in same experiment: 16570, DMSO control AUC in same experiment: 44384
[3] = test compound dose 1000 nM, dosing schedule: sequential, osimertinib-only DTP control AUC in same experiment: 15044, DMSO control AUC in same experiment: 30604
[4] = test compound dose 1000 nM, dosing schedule: upfront, osimertinib-only DTP control AUC in same experiment: 20672, DMSO control AUC in same experiment: 30604

Structure (SMILES): Cc1nc(Nc2ncc(C(=O)Nc3c(C)cccc3Cl)s2)cc(N2CCN(CCO)CC2)n1 [Dasatinib] + C=CC(=O)Nc1cc(Nc2nccc(-c3cn(C)c4ccccc34)n2)c(OC)cc1N(C)CCN(C)C [osimertinib]
- area under confluence curve (test compound dose 30 nM, dosing schedule: sequential, osimertinib-only DTP control AUC in same experiment: 10175, DMSO control AUC in same experiment: 27958): 2120
- area under confluence curve (test compound dose 30 nM, dosing schedule: sequential, osimertinib-only DTP control AUC in same experiment: 12589, DMSO control AUC in same experiment: 28243): 1440
- area under confluence curve (test compound dose 30 nM, dosing schedule: upfront, osimertinib-only DTP control AUC in same experiment: 16088, DMSO control AUC in same experiment: 28243): 1770
- area under confluence curve (test compound dose 30 nM, dosing schedule: upfront, osimertinib-only DTP control AUC in same experiment: 16134, DMSO control AUC in same experiment: 27958): 2420

Structure (SMILES): C/C=C/Cn1cc(-c2cc(OC)c(C(=O)N3CCOCC3)cc2OC)c2cc(C)[nH]c2c1=O + C=CC(=O)Nc1cc(Nc2nccc(-c3cn(C)c4ccccc34)n2)c(OC)cc1N(C)CCN(C)C [osimertinib]
- area under confluence curve [1]: 7150
- area under confluence curve [2]: 7750

Structure (SMILES): O=C(NC[C@H](O)CN1CCc2ccccc2C1)c1ccnc(NC2CCC2)c1 + C=CC(=O)Nc1cc(Nc2nccc(-c3cn(C)c4ccccc34)n2)c(OC)cc1N(C)CCN(C)C [osimertinib]
- area under confluence curve [1]: 979
- area under confluence curve [2]: 3800

Structure (SMILES): COc1nnc2ccc(N3CCC(c4ccc(OCCN5CCN(C)C(=O)[C@H]5C)cc4)CC3)nn12 + C=CC(=O)Nc1cc(Nc2nccc(-c3cn(C)c4ccccc34)n2)c(OC)cc1N(C)CCN(C)C [osimertinib]
- area under confluence curve (test compound dose 300 nM, dosing schedule: sequential, osimertinib-only DTP control AUC in same experiment: 3562, DMSO control AUC in same experiment: 31840): 2500
- area under confluence curve (test compound dose 300 nM, dosing schedule: sequential, osimertinib-only DTP control AUC in same experiment: 10968, DMSO control AUC in same experiment: 21594): 7840
- area under confluence curve (test compound dose 300 nM, dosing schedule: sequential, osimertinib-only DTP control AUC in same experiment: 12231, DMSO control AUC in same experiment: 19076): 5480
- area under confluence curve (test compound dose 300 nM, dosing schedule: sequential, osimertinib-only DTP control AUC in same experiment: 12891, DMSO control AUC in same experiment: 44384): 2120
- area under confluence curve (test compound dose 300 nM, dosing schedule: upfront, osimertinib-only DTP control AUC in same experiment: 16535, DMSO control AUC in same experiment: 19076): 15300
- area under confluence curve (test compound dose 300 nM, dosing schedule: upfront, osimertinib-only DTP control AUC in same experiment: 16570, DMSO control AUC in same experiment: 44384): 19700
- area under confluence curve (test compound dose 300 nM, dosing schedule: upfront, osimertinib-only DTP control AUC in same experiment: 17834, DMSO control AUC in same experiment: 21594): 15800
- area under confluence curve (test compound dose 300 nM, dosing schedule: upfront, osimertinib-only DTP control AUC in same experiment: 19015, DMSO control AUC in same experiment: 31840): 27400

Structure (SMILES): CN(C)CCCOc1ccc(-c2ccc3ncc4c(c3c2)n(C2CCOCC2)c(=O)n4C)cn1 + C=CC(=O)Nc1cc(Nc2nccc(-c3cn(C)c4ccccc34)n2)c(OC)cc1N(C)CCN(C)C [osimertinib]
- area under confluence curve (test compound dose 300 nM, dosing schedule: sequential, osimertinib-only DTP control AUC in same experiment: 7760, DMSO control AUC in same experiment: 29563): 4600
- area under confluence curve (test compound dose 300 nM, dosing schedule: sequential, osimertinib-only DTP control AUC in same experiment: 15001, DMSO control AUC in same experiment: 22064): 14800
- area under confluence curve (test compound dose 300 nM, dosing schedule: sequential, osimertinib-only DTP control AUC in same experiment: 15044, DMSO control AUC in same experiment: 30604): 3980
- area under confluence curve (test compound dose 300 nM, dosing schedule: upfront, osimertinib-only DTP control AUC in same experiment: 11798, DMSO control AUC in same experiment: 29563): 5590
- area under confluence curve (test compound dose 300 nM, dosing schedule: upfront, osimertinib-only DTP control AUC in same experiment: 20672, DMSO control AUC in same experiment: 30604): 5990
- area under confluence curve (test compound dose 300 nM, dosing schedule: upfront, osimertinib-only DTP control AUC in same experiment: 24924, DMSO control AUC in same experiment: 22064): 22400

Structure (SMILES): Cn1cnc2c(F)c(Nc3ccc(Br)cc3Cl)c(C(=O)NOCCO)cc21 [Selumetinib] + C=CC(=O)Nc1cc(Nc2nccc(-c3cn(C)c4ccccc34)n2)c(OC)cc1N(C)CCN(C)C [osimertinib]
- area under confluence curve (test compound dose 300 nM, dosing schedule: sequential, osimertinib-only DTP control AUC in same experiment: 14554, DMSO control AUC in same experiment: 49189): 10400
- area under confluence curve (test compound dose 300 nM, dosing schedule: upfront, osimertinib-only DTP control AUC in same experiment: 24473, DMSO control AUC in same experiment: 49189): 11200

Structure (SMILES): CN(C)C(=O)c1cc2cnc(Nc3ccc(N4CCNCC4)cn3)nc2n1C1CCCC1 [Ribociclib] + C=CC(=O)Nc1cc(Nc2nccc(-c3cn(C)c4ccccc34)n2)c(OC)cc1N(C)CCN(C)C [osimertinib]
- area under confluence curve (test compound dose 300 nM, dosing schedule: sequential, osimertinib-only DTP control AUC in same experiment: 23366, DMSO control AUC in same experiment: 88996): 13600
- area under confluence curve (test compound dose 300 nM, dosing schedule: upfront, osimertinib-only DTP control AUC in same experiment: 29852, DMSO control AUC in same experiment: 88996): 20500

Structure (SMILES): Cc1onc(C(=O)N2CCN(C(c3ccc(Cl)cc3)c3ccc(Cl)cc3)CC2)c1[N+](=O)[O-] + C=CC(=O)Nc1cc(Nc2nccc(-c3cn(C)c4ccccc34)n2)c(OC)cc1N(C)CCN(C)C [osimertinib]
- area under confluence curve (test compound dose 1000 nM, dosing schedule: sequential, osimertinib-only DTP control AUC in same experiment: 8716, DMSO control AUC in same experiment: 45737): 823
- area under confluence curve (test compound dose 1000 nM, dosing schedule: upfront, osimertinib-only DTP control AUC in same experiment: 11096, DMSO control AUC in same experiment: 45737): 19300

Structure (SMILES): COc1cc(CCc2cc(NC(=O)c3ccc(N4CC(C)NC(C)C4)cc3)n[nH]2)cc(OC)c1 (stereo not given) + C=CC(=O)Nc1cc(Nc2nccc(-c3cn(C)c4ccccc34)n2)c(OC)cc1N(C)CCN(C)C [osimertinib]
- area under confluence curve (test compound dose 1000 nM, dosing schedule: sequential, osimertinib-only DTP control AUC in same experiment: 9508, DMSO control AUC in same experiment: 26668): 4800
- area under confluence curve (test compound dose 1000 nM, dosing schedule: sequential, osimertinib-only DTP control AUC in same experiment: 10968, DMSO control AUC in same experiment: 21594): 7160
- area under confluence curve (test compound dose 1000 nM, dosing schedule: upfront, osimertinib-only DTP control AUC in same experiment: 11298, DMSO control AUC in same experiment: 26668): 2090
- area under confluence curve (test compound dose 1000 nM, dosing schedule: upfront, osimertinib-only DTP control AUC in same experiment: 17834, DMSO control AUC in same experiment: 21594): 6660

Structure (SMILES): O=C(N[C@@H](C1CC1)C(F)(F)F)c1cc(-c2cnn3cc(-c4ccc(F)cc4)cnc23)cs1 + C=CC(=O)Nc1cc(Nc2nccc(-c3cn(C)c4ccccc34)n2)c(OC)cc1N(C)CCN(C)C [osimertinib]
- area under confluence curve (test compound dose 1000 nM, dosing schedule: sequential, osimertinib-only DTP control AUC in same experiment: 10206, DMSO control AUC in same experiment: 18733): 9160
- area under confluence curve (test compound dose 1000 nM, dosing schedule: upfront, osimertinib-only DTP control AUC in same experiment: 17072, DMSO control AUC in same experiment: 18733): 16800

Structure (SMILES): O=C(c1cc(Cc2n[nH]c(=O)c3ccccc23)ccc1F)N1CCN(C(=O)C2CC2)CC1 [Olaparib] + C=CC(=O)Nc1cc(Nc2nccc(-c3cn(C)c4ccccc34)n2)c(OC)cc1N(C)CCN(C)C [osimertinib]
- area under confluence curve (test compound dose 1000 nM, dosing schedule: sequential, osimertinib-only DTP control AUC in same experiment: 15001, DMSO control AUC in same experiment: 22064): 7460
- area under confluence curve [3]: 12600
- area under confluence curve [4]: 16600
- area under confluence curve (test compound dose 1000 nM, dosing schedule: upfront, osimertinib-only DTP control AUC in same experiment: 24924, DMSO control AUC in same experiment: 22064): 18600

Structure (SMILES): Cc1cc2ncnn2cc1Nc1ncc2c(n1)n(C1CCOCC1)c(=O)n2C + C=CC(=O)Nc1cc(Nc2nccc(-c3cn(C)c4ccccc34)n2)c(OC)cc1N(C)CCN(C)C [osimertinib]
- area under confluence curve [3]: 10500
- area under confluence curve [4]: 12700
